These results are taken from PubChem BioAssay (NCATS).

Test [1] can be described thus: Primary fluorescence-based thiol-reactive (MSTI) qHTS assay for identification of artifact compounds. (AID 1845221). Further: nearly all actives have a fitted effect of over 65% in size. Further: potency means the concentration at half of the fitted maximal effect.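 On activity change, negative = thiol reactive: series mostly up to about 54 µM; thiol-reactive compounds lower the probe fluorescence signal.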 A digest of the protocol:
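First, 4 uM MSTI in 2% DMSO/PBS pH 7.4 was dispensed; next, compounds were added; then plates sat 1 h at room temperature without light. Finally, emission at 598 nm was recorded.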
Background: In qHTS, concentration-response curves come from the screen itself.

In test [2] the test system is Nanoluciferase (engineered Oplophorus gracilirostris luciferase). Kind of test: Primary Nanoluciferase (NLuc) qHTS assay for identification of artifact compounds. (AID 1845222).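 Further: NLuc secreted into diluted conditioned medium of S16 cells; series mostly up to about 54 µM; 0% = DMSO and -100% = no enzyme.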 A digest of the protocol:
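Concentration-response data were obtained by luminescence after 5 min with Nano-Glo substrate at 1:100. The enzyme was diluted S16 NLuc-expressing cell medium, preincubated with compound for 15 min at RT. Curves were fitted with a 4-parameter Hill model.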

A short description of test [3]: Primary redox qHTS assay for identification of artifact compounds. (AID 1845223).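 Further: 0% = DMSO and 100% = reference compound.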 The procedure, abridged: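 Redox-cycling detection via DTT (250 uM final) oxidation coupled to Amplex Red (25 uM)/HRP (250 mU/mL) in HBSS. 15 min preincubation plus 30 min after DTT, room temperature. Ex/Em 525/598 nm; 4-parameter Hill fit against DMSO and 10 uM DA3003.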

Values without a mark were called inactive. Inconclusive results are not listed. Activity calls are given as the source filed them. The call rests on the fitted dose curve; in most records, active means well fitted curve in the direction sought with a large enough effect; inconclusive means small, poorly fitted or top-dose-only effect, or another doubt; inactive means no such curve, though single readings can be large; an effect the other way counts as inactive or inconclusive.

In the case of `COc1cccc(-c2ccc([C@@H](Oc3cc(-c4ccc(C[C@H](N)C(=O)O)cc4)nc(N)n3)C(F)(F)F)cc2)c1`, the Potency entry in test [1], in test [2] and in test [3] was “inactive” throughout.

As for `CCOC(=O)[C@H]1O[C@@H]1C(=O)N[C@@H](CC(C)C)C(=O)NCCC(C)C`, the Potency entry in test [1], in test [2] and in test [3] was “inactive” in each case.

For `O=C1NCc2nc3ccccc3c(=O)n2C1Cc1c[nH]c2ccccc12` (stereo not drawn), the Potency result in test [1], in test [2] and in test [3] was “inactive” throughout.

Regarding `CCn1cc(C2=NOC(C(=O)Nc3c(C)n(C)n(-c4ccccc4)c3=O)C2)c(C)n1` (stereo not drawn), the Potency entry in test [1], in test [2] and in test [3] was “inactive” in each case.

Regarding `CC1(C)CCCC2(C)C3=C(C(=O)OC3O)C(O)CC12` (stereo not drawn), the Potency entry in test [1], in test [2] and in test [3] was “inactive” in each case.

Take `CC(O)C(O)/C=C/C=C/C(=O)O[C@@H]1C=C2COC(=O)[C@]2(O)[C@@]2(C)CCCC(C)(C)C12` (stereo partly drawn): the Potency entry in test [1], in test [2] and in test [3] was “inactive” in each case.

In the case of `CCC[C@@H]1C[C@@H](C(=O)N[C@@H]([C@H]2O[C@H](SC)[C@H](O)[C@@H](O)[C@@H]2O)[C@@H](C)O)N(C)C1`, the Potency result in test [1], in test [2] and in test [3] was “inactive” each time.

Consider `OC[C@H]1O[C@@H](OC(CCCCc2ccc(O)cc2)CCc2ccc(O)cc2)[C@H](O[C@@H]2OC[C@](O)(CO)[C@H]2O)[C@@H](O)[C@@H]1O` (stereo partly drawn), for which the Potency result in test [1], in test [2] and in test [3] was “inactive” throughout.

`C/C=C/C1=CC2=C(CO1)C(=O)[C@](C)(O)[C@H](OC(=O)c1c(O)cc(OC)c(O)c1C)C2`: the Potency in test [1] is 1.03 µM (active). Moreover, the Potency result in test [2] and in test [3] was “inactive” throughout.

For `CC(=O)O[C@@H]1[C@H](O[C@@H]2OC[C@](O)(CO)[C@H]2O)[C@@H](O[C@@H]2O[C@@H](C)[C@H](O)[C@@H](O)[C@H]2O)[C@H](OC(=O)[C@]23CCC(C)(C)C[C@H]2C2=CCC4[C@@]5(C)C[C@H](O)[C@H](O[C@@H]6O[C@H](C(=O)O)[C@@H](O)[C@H](O)[C@H]6O)[C@@](C)(C(=O)O)C5CC[C@@]4(C)[C@]2(C)CC3)O[C@@H]1C` (stereo partly drawn), the activity change, negative = thiol reactive in test [1] was 279% [at 11.5 µM]. The activity, negative = inhibition in test [2] is 2.83% [at 11.6 µM]. Further, in test [3], the redox activity (% of DA3003) is 2.26% [at 11.5 µM].

As to `CC1=CCC2C(C)(CO)CCCC2(C)C1CC12OC1C(O)C(CO)=CC2O` (stereo not drawn), the Potency result in test [1], in test [2] and in test [3] was “inactive” in each case.

Take `C=C(C(=O)O)C1CCC(C)C2CCC(=O)OC2(C)C1` (stereo not drawn): the Potency in test [1] was 11.9 µM (active). Also, the Potency entry in test [2] and in test [3] was “inactive” throughout.

As to `C1CCN2CC3C[C@@H](CN4CCCC[C@@H]34)[C@H]2C1`, the Potency result in test [1], in test [2] and in test [3] was “inactive” each time.

Take `CC1CCC2(C(=O)OC3OC(CO)C(O)C(O)C3O)CCC3(C(=O)O)C(=CCC4C5(C)CCC(OC6OC(C)C(O)C(O)C6O)C(C)(C)C5CCC43C)C2C1C` (stereo not drawn): the Potency result in test [1], in test [2] and in test [3] was “inactive” throughout.

With `C[C@@H]1O[C@@H](O[C@@H]2[C@@H](O)[C@@H](O)[C@H](O[C@@H]3[C@@H](O)[C@@H](O[C@]4(CO)O[C@H](CO)[C@@H](O)[C@@H]4OC(=O)/C=C/c4ccc(O)cc4)O[C@H](CO)[C@H]3OC(=O)/C=C/c3ccc(O)cc3)O[C@H]2C)[C@H](O)[C@H](O)[C@H]1O`, in test [1], the activity change, negative = thiol reactive was 65.2% [at 11.5 µM]. Also, the activity, negative = inhibition in test [2] was 1.58% [at 11.6 µM]. Also, in test [3], the redox activity (% of DA3003) is -13.4% [at 11.5 µM].

On to `CC(C)C1=CC2=CCC3[C@](C)(CCC[C@@]3(C)C(=O)O)C2CC1O` (stereo partly drawn), for which the Potency entry in test [1], in test [2] and in test [3] was “inactive” throughout.

As for `CN1C(=O)c2ccccc2-n2c(nc3ccccc3c2=O)/C1=C/c1ccccc1`, the Potency entry in test [1], in test [2] and in test [3] was “inactive” each time.

Regarding `C=C1C[C@@]23CC[C@@H]4[C@](C)(C(=O)O)CCC[C@@]4(C)C2=CC[C@H]1C3`, the Potency entry in test [1], in test [2] and in test [3] was “inactive” throughout.

Regarding `CC1(CO)CC[C@]2(C(=O)O[C@@H]3O[C@H](CO)[C@@H](O)[C@H](O)[C@H]3O)CC[C@]3(C)C(=CCC4[C@@]5(C)CC[C@H](O[C@@H]6O[C@H](C(=O)O)[C@@H](O)[C@H](O)[C@H]6O)C(C)(C)C5CC[C@]43C)C2C1` (stereo partly drawn), the activity change, negative = thiol reactive in test [1] was -2.52% [at 11.5 µM]. Besides, the activity, negative = inhibition in test [2] is 2.96% [at 11.6 µM]. In addition, the redox activity (% of DA3003) in test [3] was 19.9% [at 11.5 µM].

Consider `COC(=O)[C@@]1(O)C=CC[C@@H]2[C@@]3(C)C[C@@H](c4ccoc4)OC(=O)[C@H]3CC[C@]21C`, for which the Potency result in test [1], in test [2] and in test [3] was “inactive” in each case.

On to `O=C(O)[C@H]1CCCC[C@H]1C(=O)N1CCc2ccccc2[C@H]1CN1C(=O)c2ccccc2C1=O`, for which the Potency entry in test [1], in test [2] and in test [3] was “inactive” each time.

As for `O=C(/C=C/c1ccc(O)cc1)OC[C@]12O[C@H]1[C@@H](O)[C@@H]1C=CO[C@@H](O[C@@H]3O[C@H](CO)[C@@H](O)[C@H](O)[C@H]3O)[C@@H]12`, the Potency result in test [1], in test [2] and in test [3] was “inactive” in each case.

With `CN1C(=O)c2ccccc2-n2c(nc3ccccc3c2=O)[C@@]12O[C@H]2c1ccccc1`, the Potency entry in test [1], in test [2] and in test [3] was “inactive” each time.

Turning to `CC(C)Nc1cc(-c2c[nH]c(C(=O)N[C@H](CO)c3cccc(Cl)c3)c2)c(Cl)cn1`, the Potency entry in test [1], in test [2] and in test [3] was “inactive” throughout.

Turning to `CC(C)C1(O[C@@H]2O[C@H](CO)[C@@H](O)[C@H](O)[C@H]2O)CC=C(CO)CC1` (stereo partly drawn), in test [1], the Potency was 11.7 µM (active). For the same compound, the Potency result in test [2] and in test [3] was “inactive” in each case.

As for `CCOC(=O)Nc1nc2ccccc2[nH]1`, the Potency entry in test [1], in test [2] and in test [3] was “inactive” in each case.
